# Data as given in the supplement of paper PMC3334620.
# Whole data set: some 33,000 sequences, median “E-score (-0.5 to 0.5)” near -0.041, cut for the highest 2% near 0.37. Only a selection was taken, and the highest values are over-represented in it overall.
# Target: T1, Ecm22 (UniProt Q05958)
# T1 sequence: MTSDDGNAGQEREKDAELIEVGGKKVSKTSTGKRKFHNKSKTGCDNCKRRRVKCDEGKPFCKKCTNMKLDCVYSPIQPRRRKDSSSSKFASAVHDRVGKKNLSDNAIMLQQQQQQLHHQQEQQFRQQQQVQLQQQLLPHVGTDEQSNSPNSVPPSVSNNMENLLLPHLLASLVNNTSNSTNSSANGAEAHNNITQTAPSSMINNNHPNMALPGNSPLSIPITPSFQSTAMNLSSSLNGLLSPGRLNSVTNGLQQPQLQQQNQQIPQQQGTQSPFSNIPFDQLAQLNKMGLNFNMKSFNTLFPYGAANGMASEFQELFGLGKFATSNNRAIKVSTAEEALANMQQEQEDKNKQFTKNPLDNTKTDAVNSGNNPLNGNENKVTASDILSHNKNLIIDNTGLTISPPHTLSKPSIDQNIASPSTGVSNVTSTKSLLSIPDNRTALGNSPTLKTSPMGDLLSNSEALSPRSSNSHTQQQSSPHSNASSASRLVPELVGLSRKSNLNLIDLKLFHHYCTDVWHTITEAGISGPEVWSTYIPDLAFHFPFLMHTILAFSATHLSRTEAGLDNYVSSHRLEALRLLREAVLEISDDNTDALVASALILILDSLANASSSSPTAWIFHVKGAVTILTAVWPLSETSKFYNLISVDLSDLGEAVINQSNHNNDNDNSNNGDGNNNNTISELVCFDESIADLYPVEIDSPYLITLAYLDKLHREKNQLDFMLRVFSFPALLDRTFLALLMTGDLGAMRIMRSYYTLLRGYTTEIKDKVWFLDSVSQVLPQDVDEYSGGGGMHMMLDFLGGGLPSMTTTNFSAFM
# Test: PBM E-score (8-mer binding enrichment) (E-score (-0.5 to 0.5)); higher = stronger / more preferred TF binding
# Conditions: protein concentration: 200 nM; construct: GST-full length
# Method: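 Universal 'all 10-mer' protein binding microarrays (Agilent AMADID 015681) probed with GST-tagged S. cerevisiae TFs (full-length or DBD) made by in vitro transcription/translation (PURExpress), about 100-200 nM. Bound TF was detected with fluorescent anti-GST. Each ungapped 8-mer (which stands for itself and its reverse complement) is scored by the PBM enrichment score (E-score), a modified Wilcoxon-Mann-Whitney statistic from -0.5 to +0.5, computed with the Universal PBM Analysis Suite. Scale: above 0.35 generally sequence-specific binding.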
row,Sequence,PBM E-score
1,TCGAGAAA,0.0202
2,ACGACAAA,0.384
3,GTTCCAAC,0.135
4,AGTTGAAC,0.0747
5,GTAGGGGA,-0.206
6,CTGTATAA,0.0431
7,GAGAACCA,-0.098
8,ACCCACAA,0.105
9,GCTTCGGA,0.121
10,CTTACGCA,0.0308
11,CGCATGCG,0.0792
12,ATGACTTG,-0.136
13,ATACGACA,0.469
14,AGACGGTA,-0.121
15,CTAACGAG,0.331
16,ACGACGAT,0.325
17,CATGAAAA,0.00915
18,GCGAGGAC,0.0393
19,AAGAACCT,-0.208
20,ATTTACGC,0.0401
21,AGTATGAC,0.0876
22,TGTACAAA,-0.0698
23,CGGCAACC,-0.082
24,GTTACGAA,0.404
25,GATGTTGC,0.00895

row,Sequence,PBM E-score
1,GCTGCCTA,-0.101
2,AGTCCCAG,-0.0584
3,CGTCGTCA,0.0778
4,AGTACGTC,0.0542
5,GGTGGAAC,0.236
6,AGGTATAT,-0.117
7,ACGGAATG,0.0826
8,AGCGACTA,0.161
9,ACCCGTAC,0.374
10,ACGAGCCC,0.365
11,ATCGTAGA,0.272
12,CGGCGAAA,0.0597
13,CCCTCTCC,-0.358
14,ATAAGCCC,-0.136
15,AAGTGGCC,-0.248
16,ACAAATTC,0.0192
17,CTTTCCGC,-0.0543
18,CGTAAATC,0.349
19,AACGTTCG,0.217
20,AGTACGAT,0.407
21,AGGTTAGA,-0.186
22,AAGGCGCA,-0.0313
23,AACGCGTT,0.212
24,CAACTCTC,-0.11
25,AGCTACGA,0.394

row,Sequence,PBM E-score
1,CGTTTCGA,0.202
2,CTGGCTCC,-0.202
3,CCAAACGC,0.177
4,AATCTCGG,0.129
5,ACGTTCTA,0.0664
6,GCCGTACC,0.441
7,AATACGTG,0.15
8,TATGATGA,0.00697
9,GACGAACC,0.0132
10,AGGAGGTG,-0.298
11,AACGTCGT,0.37
12,ACGCCGTG,-0.146
13,AGTACCGC,0.148
14,ACATCGTA,0.423
15,GGAAACAC,0.0703
16,AGTACCTC,-0.19
17,AGACGACG,0.23
18,TCTAGGAA,-0.0513
19,GCATACAA,0.0278
20,TATACGGA,0.439
21,GCTGCATA,-0.114
22,ACTATACG,0.463
23,AGCATCGG,-0.0521
24,AACTCGTA,0.47
25,GGTATATA,0.168

row,Sequence,PBM E-score
1,CTTTCGTA,0.428
2,GGTACCTA,-0.1
3,ACCGAAGG,0.107
4,AGTACAAG,0.0646
5,AGCGGGAG,-0.188
6,CCCGTACC,0.446
7,CATCGTAA,0.381
8,ACGGCGAG,0.214
9,ACCCTTGG,-0.233
10,AGCCTTAA,-0.0857
11,GAGAGCAC,-0.00667
12,GTTTTCCA,0.061
13,AATCGAGC,0.237
14,CCGTCGTA,0.471
15,CCTTCGTC,0.0674
16,ACTATACT,0.144
17,AAGCTTGT,0.0175
18,CAATTCGC,0.0698
19,GCGTATAC,0.406
20,CGTTGAGC,0.0667
21,CAATCGTA,0.389
22,ACCACTGC,-0.25
23,AACCTCTT,-0.0421
24,AGTATATC,0.122
25,ATCGTACG,0.437

row,Sequence,PBM E-score
1,CGCACGAA,0.175
2,ATCACTAA,-0.0903
3,GAACCTTC,-0.126
4,CCGTATAG,0.465
5,AGATCGTC,-0.0821
6,GGATCGAA,0.251
7,GGAACGAC,0.491
8,CTACGATC,0.325
9,AGGTCGTC,0.106
10,ACGAAATC,0.285
11,GGTACGCA,0.263
12,AGTACGGA,0.288
13,TCGTTCCA,0.475
14,CAGGACCG,-0.0291
15,GCTTACTA,-0.087
16,CGTAGCTC,0.32
17,ACCGACGG,0.196
18,CATCGTCC,0.0413
19,ATGTTACA,-0.0708
20,ATCGTTCC,0.478
21,AGCGTACA,0.179
22,AACGTACG,0.378
23,ATCGATTG,0.0987
24,TGGGTGAA,0.0282
25,GTACGCGA,0.327

row,Sequence,PBM E-score
1,AAACGAAC,0.454
2,GCATACGC,0.199
3,GTTAAGCA,-0.0308
4,CGACGACC,0.154
5,CACTGCTG,-0.147
6,GATCGTAA,0.387
7,GGTACCGA,0.103
8,CGGGACGC,-0.0663
9,GGCGGCAC,0.0476
10,CGATACGC,0.2
11,AACCGGAG,-0.0216
12,ACCGTACT,0.285
13,CCACGACC,0.00845
14,ACTACGAT,0.182
15,GACCTGAC,-0.172
16,ATGGTACG,0.443
17,CCATCGTA,0.428
18,ACGAGAGC,0.399
19,CGTACGGC,0.385
20,GGACGAAC,0.111
21,AGTAAACC,-0.0723
22,CAATTGAC,-0.0565
23,ATACGGAT,0.332
24,CCAGCGAC,-0.231
25,ACACGAAC,0.237

row,Sequence,PBM E-score
1,AATACGAA,0.419
2,ATTTACGA,0.453
3,CCACTCCG,0.019
4,CTGTTCCA,-0.186
5,GGAACGGA,0.435
6,AGCCGGAT,-0.0402
7,CTTGTGTC,-0.0755
8,ATTTGGCC,-0.258
9,ACACATTA,0.031
10,AGCAACAT,-0.112
11,GGTACACA,-0.126
12,GCGAGGCC,0.251
13,GCGAAATA,0.0791
14,GGTATACA,-0.21
15,CTACTTCC,0.0408
16,CCGTACCG,0.455
17,ACGAGTAT,0.382
18,GATCGTCC,-0.0538
19,GGCCACCA,-0.161
20,CGTAATAA,0.247
21,ATGGTCTG,-0.0872
22,ACGTCGCG,0.162
23,ACGGCCCG,0.208
24,ACCGGGCG,0.0784
